Test [1] in a line: NCI Yeast Anticancer Drug Screen. Data for the rad50 strain (AID 155).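 Note: 0% = growth of vehicle-only cultures of the same strain.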 Particulars: S. cerevisiae rad50 strain growth inhibition; at 50.0 µM; stronger effect = higher value. In outline:
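Genetically altered yeast (DNA repair pathway); compound treatment; growth inhibition vs vehicle ctrl.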

Test [2] can be described thus: NCI Yeast Anticancer Drug Screen. Data for the mec2-1 strain (AID 157). Particulars: S. cerevisiae mec2-1 strain, at 50.0 µM, stronger effect = higher value. In outline:
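Vehicle-treated cultures served as reference for growth inhibition of compound-exposed mec2-1 yeast.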

The nature of test [3]: NCI Yeast Anticancer Drug Screen. Data for the sgs1 mgt1 strain (AID 161).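 Note: 0% = growth of cultures given vehicle only.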 Particulars: S. cerevisiae sgs1 mgt1 strain, at 50.0 µM, stronger effect = higher value. In outline: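 Mutant yeast exposed to compound; growth scored against vehicle-only wells.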
A short description of test [4]: NCI Yeast Anticancer Drug Screen. Data for the cln2 rad14 strain (AID 165).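 Note: 0% = growth equal to vehicle treated cultures.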 The conditions noted are these: S. cerevisiae cln2 rad14 strain, at 50.0 µM, stronger effect = higher value. The gist of the method:
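Each compound was tested on cln2 rad14 yeast. Inhibition of growth was calculated against vehicle-exposed controls.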

A short description of test [5]: NCI Yeast Anticancer Drug Screen. Data for the bub3 strain (AID 167). The conditions noted are these: S. cerevisiae bub3 mutant strain, at 50.0 µM, stronger effect = higher value. The gist of the method:
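Yeast carrying a defined mutation is treated with each compound, and growth is compared with that of vehicle-exposed cells to give inhibition.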

The nature of test [6]: NCI Yeast Anticancer Drug Screen. Data for the mlh1 rad18 strain (AID 175). The conditions noted are these: S. cerevisiae mlh1 rad18 strain growth inhibition; at 50.0 µM; stronger effect = higher value. The gist of the method: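 Vehicle-treated cultures served as the reference for growth inhibition in a yeast strain carrying DNA damage repair alterations exposed to each compound.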

Molecules are shown by their SMILES. Several values for one entry are separate records, joined by “and”; a condition that tells them apart may be missing. Equal values may be shown once. The panel holds about 79,000 compounds, 15% with a hit somewhere; the sample as a whole holds those more often. Values without a mark were called inactive. Activity calls are given as the source filed them. Cut-off read from the data, not from the text of the source: active = growth inhibition above about 70%; inactive = the rest.

In the case of `COc1ccc(C[C@@H]2NC[C@@H](O)[C@@H]2OC(C)=O)cc1`, the growth inhibition in test [1] was 91.3% (active); in test [2], 93.2% (active); in test [3] it was 93.2% (active); in test [4], 91.8% (active); in test [5], 92.2% (active); in test [6], 91.3% (active).
With `CCSCCC(N)C(=O)O` (stereo not drawn), the growth inhibition in test [1] was 0.15% and -21.3%; in test [2], -13.9% and -15%; in test [3], -37.8% and -2%; in test [4], -70.4% and -32.9%; in test [6], -13.2% and -28.6%.
Take `[O-][N+]12CCCCC1C1CC(C2)C2CCCC(c3ccccc3)N2C1` (stereo not drawn): the growth inhibition was 3.55% in test [1]; -25.1% in test [2]; -22.8% in test [3]; -34.8% in test [4]; -28% in test [5]; -59.2% in test [6].
For the molecule `Cn1c(=O)n(C2(C)C[Se]C2)c2ccccc21`, the growth inhibition is -11.5% in test [1]; -15.7% in test [2]; -16.8% in test [3]; -15.4% in test [4]; -13.7% in test [5]; -22.5% in test [6].
With `c1ccc(C2(N3CCC4(CC3)OCCO4)CCCCC2)cc1`, the growth inhibition was 13% in test [1]; -2.9% in test [2]; -17.6% in test [4]; 1.35% in test [5]; 6.35% in test [6].
For the molecule `O=P(Oc1ccccc1)(Oc1ccccc1)N(CCCl)CCCl`, the growth inhibition was 0.2% in test [1]; 9.55% in test [2]; -11.9% in test [4]; -19.2% in test [5]; -37.6% in test [6].
Regarding `CC(C)(C)OC(=O)NCC(=O)NC(CSC(c1ccccc1)c1ccccc1)C(=O)NCC(=O)O` (stereo not drawn), the growth inhibition in test [1] is 8.45%; in test [2], 7.3%; in test [3], 11%; in test [4], -6.35%; in test [5], -4.9%; in test [6], 15.1%.
Take `CC1(C)SC2C(NC(=O)Cc3ccccc3)C(=O)N2C1C(=O)O` (stereo not drawn): the growth inhibition in test [1] was 1.45%; in test [2] it was -16.6%; in test [3], -22.4%; in test [4], -97.3%; in test [6], -9.6%.
The matching figures for `CCN(CCCl)c1ccc(NC(=O)c2cc(C(=O)NCCN(C)C)cc(C(=O)Nc3ccc(N(CC)CCCl)cc3)c2)cc1`: 35%, -23.9%, -15.8%, 2.95% and 12.5%.
For `c1c[nH]c(Cc2ncc(Cc3cnc[nH]3)[nH]2)n1`, the growth inhibition was 4.4% in test [1]; -20.6% in test [2]; -9.55% in test [3]; 21.8% in test [4]; -13% in test [5]; -9.6% in test [6].
With `C#CCOC(C(=O)OC1CCN(C)CC1)(c1ccccc1)c1ccccc1`, the growth inhibition is -3.5% in test [1]; -11.8% in test [2]; -6.45% in test [3]; -36.9% in test [4]; 0.3% in test [5]; -1.95% in test [6].
With `CCCCCCCCCCC(O)C1CCC(C(O)CCC(O)C2CCC(CCCCCCC[C@H](O)CC3=C[C@@H](C)OC3=O)O2)O1` (stereo partly drawn), the growth inhibition in test [1] is 31.4%; in test [2], 6.55%; in test [3], 1.55%; in test [4], 12.9%; in test [6] it was 27.2%.
Consider `COc1cc(C2c3cc4c(cc3OC(NNS(=O)(=O)c3ccc(C)cc3)C2C)OCO4)cc(OC)c1O` (stereo not drawn), for which the growth inhibition in test [1] is -3.5%; in test [2], -7.8%; in test [3], -15.8%; in test [4], 0.15%; in test [5], -12.5%; in test [6] it was 1.6%.
For the molecule `CC(C)(C)C1=C(Br)C(OC(=O)C(F)(F)F)(C(C)(C)C)OP1(=O)c1ccccc1` (stereo not drawn), the growth inhibition in test [1] was 1.55%; in test [2], 12.2%; in test [3], -22.9%; in test [4], 30.9%; in test [6], -7.2%.
Regarding `S=c1[nH]c2ccccc2[nH]1.[Zn+2]`, the growth inhibition was 13.2% in test [1]; 10.3% in test [2]; 10.2% in test [4]; -21.4% in test [5]; -5.35% in test [6].
Take `CCCCCCCCCC[C@@H](O)[C@@H]1CC[C@@H]([C@@H]2CC[C@@H]([C@@H](O)CCCCCCCCCC[C@H](O)CC3=CC(C)OC3=O)O2)O1` (stereo partly drawn): the growth inhibition in test [1] is -3.45%; in test [2], -0.4%; in test [3], 18.8%; in test [4], 31%; in test [5] it was -11.7%; in test [6], -21.9%.
In the case of `O=[N+]([O-])c1ccc(CCl)cc1`, the growth inhibition in test [1] was 16.4%; in test [2], 30.5%; in test [4] it was -15%; in test [5], -23.9%; in test [6] it was 26.6%.
With `Cc1cccc(N2C(=O)C3C(C2=O)C2(Cl)C(Cl)=C(Cl)C3(Cl)C2(Cl)Cl)c1C` (stereo not drawn), the growth inhibition in test [1] was 88.2% (active); in test [2] it was 48.6%; in test [3] it was 50.5%; in test [4] it was 57%; in test [5] it was 65.6%; in test [6], 56%.
For `CCOC(=O)CC(=O)c1ccccc1`, the growth inhibition was 16.9% and -9.6% in test [1]; -17.6% and -2% in test [2]; 14.1% and -15.7% in test [6].
`S=C=Nc1ccccn1`: the growth inhibition was 9.9% in test [1]; 3.35% in test [2]; 22.1% in test [3]; 7.8% in test [4]; 30.6% in test [5]; 21.9% in test [6].
`CCOC(=O)C1(O)N=C(c2ccccc2)c2ccccc2-n2cccc21` (stereo not drawn): the growth inhibition is -21.4% in test [1]; -45.2% in test [2]; -23.9% in test [4]; 10.2% in test [5]; -3.2% in test [6].
With `CC1(C)N=C(N)N=C(N)N1c1ccc(CCCCc2ccc(S(=O)(=O)F)c(Cl)c2)c(Cl)c1`, the growth inhibition was 99.2% (active) in test [1]; 99.5% (active) in test [2]; 99.4% (active) in test [3]; 99.2% (active) in test [4]; 99.3% (active) in test [5]; 99.3% (active) in test [6].
Take `COP(=O)(OC)C(N)CCSC` (stereo not drawn): the growth inhibition in test [1] is -25.1%; in test [2] it was -65.7%; in test [3] it was -61.8%; in test [4] it was 23.7%; in test [5] it was 17.1%; in test [6], -2.1%.
Consider `[CH3][Sn]([CH3])([CH3])[O][N+](=O)[O-]`, for which the growth inhibition in test [1] was 25.6%; in test [2] it was 2.65%; in test [3], 44.6%; in test [4] it was 2.55%; in test [6] it was 18.9%.
On to `CC1NC1c1ccccc1` (stereo not drawn), for which the growth inhibition in test [1] is -13.6%; in test [3] it was -6.85%; in test [4] it was -20.4%; in test [5] it was -11.8%; in test [6], -19.4%.
Consider `CC1=NCCN=C(C)C1[N+](=O)[O-]`, for which the growth inhibition in test [1] was 6.7%; in test [3], 39.2%; in test [4], 0.55%; in test [5], 2.65%; in test [6], 24.3%.
For the molecule `COc1ccc(C(c2c(O)c3ccccc3oc2=O)c2c(O)c3ccccc3oc2=O)cc1`, the growth inhibition in test [1] was -15.3%; in test [2], -0.35%; in test [3], -14.4%; in test [4], -18.2%; in test [5], 1%; in test [6] it was -0.7%.
As to `CCCN(CCC)C(=O)[S-].CCCN(CCC)C(=O)[S-].[Ni+2]`, the growth inhibition in test [1] was 35%; in test [2], -6.25%; in test [3], 33.4%; in test [4], -38.6%; in test [5] it was 2.7%; in test [6], -3.5%.
For `O=C1CC2OCC=C3CN4CCC56c7ccccc7N1C5C2C3CC46` (stereo not drawn), the growth inhibition in test [1] is 9.65%; in test [2] it was 2.3%; in test [3] it was 4.15%; in test [5] it was 8.9%; in test [6], -9.25%.
For the molecule `C=C1CC2CC[C@@]34CC5O[C@@H]6C(O[C@H]7CC[C@H](CC(=O)OC8C(C)C9OC%10C[C@]%11(C[C@@H]%12O[C@]%13(CC(C)[C@@H]%14O[C@H](C(O)CC(O)CO)C[C@@H]%14O%13)CC(C)[C@@H]%12O%11)OC%10CC9O[C@H]8C[C@H]8OC(CC[C@@H]1O2)C[C@@H](C)C8=C)OC7[C@@H]6O3)[C@H]5O4` (stereo partly drawn), the growth inhibition was 87.3% (active) in test [1]; 91.1% (active) in test [2]; 90.6% (active) in test [3]; 83.7% (active) in test [4]; 69.8% in test [6].
For the molecule `O=C1CC2OCC=C3CN4CCC56c7ccccc7N1C5C2C3CC46` (stereo not drawn) (tested in a mixture with another compound), the growth inhibition was 25% and 2.65% and 6.9% in test [1]; -7.15% and 22.6% and -14.6% in test [2]; -15.7% and -7.3% and -9.45% in test [3]; 3.35% and 5.1% and -9.9% in test [5]; 5.7% and 9.45% and 10.1% in test [6].
`O=C1CCCC2C3CC(CN12)C1CCCCN1C3` (stereo not drawn): the growth inhibition was 9.85% and 15.7% in test [1]; -18.3% and -13.9% in test [2]; -3.4% and 6.75% in test [3]; 9.05% and 21.3% in test [4]; -11.8% and 26.9% in test [5]; -29.3% and 32.3% in test [6].
`CN(Cc1ccccc1)C1=NCCN1`: the growth inhibition in test [1] was -1.85%; in test [2], 7.1%; in test [3], -2.95%; in test [4], -47.8%; in test [6], 9.95%.
Turning to `C=CCC1(CC=C)C(=O)N(C)C(=O)N(C)C1=O`, the growth inhibition in test [1] was 7.25%; in test [2], 13.7%; in test [3] it was -6.75%; in test [4], 8.45%; in test [6], -6.95%.

(Values after PubChem BioAssay (NCI).)
